About 79,000 compounds went through this panel and 15% of them were active in at least one assay; those are over-represented in the sample as a whole. A number with no mark means an inactive call. Calls of active or inactive are those of the source. No stated cut-off is given here; in the data, active means growth inhibition above about 70%; inactive means the rest.
Assays:
[1] = NCI Yeast Anticancer Drug Screen. Data for the rad52 strain (AID 147);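 further: 0% = growth of vehicle-treated control cultures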; details: S. cerevisiae rad52 mutant growth inhibition, hits give high values
Procedure, shortened: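 Growth of repair-deficient yeast cells was compared between compound-treated and vehicle-treated cultures to give percent inhibition.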

[2] = NCI Yeast Anticancer Drug Screen. Data for the wt1 strain (AID 149);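 further: 0% = growth of vehicle-treated wt1 cultures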; details: S. cerevisiae wt1 strain (SPY 50644) growth inhibition, hits give high values
Procedure, shortened: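 Growth inhibition read against vehicle controls after compound exposure of the wt1 yeast strain.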

[3] = NCI Yeast Anticancer Drug Screen. Data for the rad50EPP+ strain (AID 151);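 further: 0% = growth of vehicle-treated control cultures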; details: S. cerevisiae rad50 mutant strain, hits give high values
Procedure, shortened: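 Measured: growth inhibition of rad50EPP+ yeast. Reference: vehicle-treated controls. Screen uses strains with defined genetic alterations in DNA damage repair or cell cycle control.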

[4] = NCI Yeast Anticancer Drug Screen. Data for the mgt1 strain (AID 153); details: S. cerevisiae mgt1 mutant growth inhibition, hits give high values
Procedure, shortened: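 Compounds were applied to mgt1 mutant yeast, and growth was then compared against vehicle-treated control cultures to give percent inhibition.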

[5] = NCI Yeast Anticancer Drug Screen. Data for the rad50 strain (AID 155);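 further: 0% = growth of vehicle-only cultures of the same strain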; details: S. cerevisiae rad50 strain growth inhibition, hits give high values
Procedure, shortened: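 Readout: growth inhibition relative to vehicle-treated cultures. Compound exposure was carried out in a genetically defined yeast strain deficient in DNA damage repair.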

[6] = NCI Yeast Anticancer Drug Screen. Data for the mec2-1 strain (AID 157); details: S. cerevisiae mec2-1 strain, hits give high values
Procedure, shortened: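 Compounds were applied to mec2-1 yeast cells. Their growth was then compared with that of vehicle-treated cultures to give growth inhibition.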

[7] = NCI Yeast Anticancer Drug Screen. Data for the rad14 strain (AID 159);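 further: 0% = growth of vehicle-treated control cultures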; details: S. cerevisiae rad14 strain growth inhibition, hits give high values
Procedure, shortened: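 Growth inhibition vs vehicle controls; genetically altered yeast strain (DNA damage repair defect) treated with test compounds.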

[8] = NCI Yeast Anticancer Drug Screen. Data for the CLN2oe strain (AID 163);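 further: 0% = growth of vehicle-only control cultures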; details: S. cerevisiae CLN2oe strain, hits give high values
Procedure, shortened: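 Cells of an engineered yeast line with disturbed cell-cycle regulation are treated with compound. Inhibition of growth is then calculated relative to the vehicle-treated reference.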

[9] = NCI Yeast Anticancer Drug Screen. Data for the bub3 strain (AID 167); details: S. cerevisiae bub3 mutant strain, hits give high values
Procedure, shortened: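 Readout: yeast growth inhibition, expressed relative to vehicle-only wells. The test organism is a mutant strain from a panel with lesions in DNA repair or checkpoint genes.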

[10] = NCI Yeast Anticancer Drug Screen. Data for the wt2 strain (AID 169);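 further: 0% = growth of vehicle-treated yeast cultures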; details: S. cerevisiae wt2 strain growth inhibition, hits give high values
Procedure, shortened: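 Growth of compound-treated yeast is measured and expressed as inhibition relative to vehicle-only controls.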

[11] = NCI Yeast Anticancer Drug Screen. Data for the mlh1 strain (AID 171);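 further: 0% = growth of vehicle-treated control cultures of the same strain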; details: S. cerevisiae mlh1 strain growth inhibition, hits give high values
Procedure, shortened: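 Test agents were incubated with yeast bearing a defined DNA damage repair or cell cycle control alteration; values are growth inhibition normalised to vehicle-treated cultures.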

[12] = NCI Yeast Anticancer Drug Screen. Data for the sgs1 strain (AID 173);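 further: 0% = growth of vehicle-only control cultures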; details: S. cerevisiae sgs1 mutant, hits give high values
Procedure, shortened: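 Strain with an altered DNA repair or cell cycle pathway exposed to compound. Growth then measured. Value = inhibition versus vehicle control.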

[13] = NCI Yeast Anticancer Drug Screen. Data for the mlh1 rad18 strain (AID 175); details: S. cerevisiae mlh1 rad18 strain growth inhibition, hits give high values
Procedure, shortened: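 A repair-deficient yeast strain is exposed to test compound, and growth is scored relative to vehicle-treated controls.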

[14] = NCI Yeast Anticancer Drug Screen. Data for the rad18 strain (AID 177); details: S. cerevisiae rad18 mutant growth inhibition, hits give high values
Procedure, shortened: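 DNA-repair-defective yeast; compound treatment; growth inhibition scored against vehicle.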

[15] = at 5.0 µM (retest, dose inferred, filed as 0.5)
[16] = at 50.0 µM (retest, dose inferred, filed as 5.0)

Structure (SMILES): COc1cc(C2c3cc4c(cc3OC(OC(C)=O)C2C)OCO4)cc(OC)c1OC (configuration not stated)
- growth inhibition ([1]; at 1.2 µM): -1%
- growth inhibition ([1]; at 3.7 µM): -2%
- growth inhibition ([1]; at 11.0 µM): -2%
- growth inhibition ([1]; at 33.0 µM): -5%
- growth inhibition ([1]; at 100.0 µM): 82% (active)
- growth inhibition ([2]; at 1.2 µM): -2%
- growth inhibition ([2]; at 3.7 µM): -3%
- growth inhibition ([2]; at 11.0 µM): -5%
- growth inhibition ([2]; at 33.0 µM): -11%
- growth inhibition ([2]; at 100.0 µM): 56%
- growth inhibition ([3]; at 1.2 µM): -3%
- growth inhibition ([3]; at 3.7 µM): -1%
- growth inhibition ([3]; at 11.0 µM): 1%
- growth inhibition ([3]; at 33.0 µM): -1%
- growth inhibition ([3]; at 100.0 µM): 5%
- growth inhibition ([4]; at 1.2 µM): -2%
- growth inhibition ([4]; at 3.7 µM): -1%
- growth inhibition ([4]; at 11.0 µM): -10%
- growth inhibition ([4]; at 33.0 µM): -12%
- growth inhibition ([4]; at 100.0 µM): 43%
- growth inhibition ([5]; at 1.2 µM): -1%
- growth inhibition ([5]; at 3.7 µM): -1%
- growth inhibition [5, 15]: 1%
- growth inhibition ([5]; at 11.0 µM): -5%
- growth inhibition ([5]; at 33.0 µM): -5%
- growth inhibition [5, 16]: 49%
- growth inhibition ([5]; at 50.0 µM): -0.3%
- growth inhibition ([5]; at 100.0 µM): 77% (active)
- growth inhibition ([6]; at 1.2 µM): -6%
- growth inhibition ([6]; at 3.7 µM): 0%
- growth inhibition [6, 15]: -4%
- growth inhibition ([6]; at 11.0 µM): -1%
- growth inhibition ([6]; at 33.0 µM): -5%
- growth inhibition [6, 16]: 5%
- growth inhibition ([6]; at 50.0 µM): 2.6%
- growth inhibition ([6]; at 100.0 µM): 56%
- growth inhibition ([7]; at 1.2 µM): -3%
- growth inhibition ([7]; at 3.7 µM): -4%
- growth inhibition ([7]; at 11.0 µM): -11%
- growth inhibition ([7]; at 33.0 µM): -10%
- growth inhibition ([7]; at 100.0 µM): 52%
- growth inhibition ([8]; at 1.2 µM): -7%
- growth inhibition ([8]; at 3.7 µM): -7%
- growth inhibition ([8]; at 11.0 µM): -18%
- growth inhibition ([8]; at 33.0 µM): -13%
- growth inhibition ([8]; at 100.0 µM): 72% (active)
- growth inhibition ([9]; at 1.2 µM): 5%
- growth inhibition ([9]; at 3.7 µM): 5%
- growth inhibition [9, 15]: 17%
- growth inhibition ([9]; at 11.0 µM): 22%
- growth inhibition ([9]; at 33.0 µM): 38%
- growth inhibition [9, 16]: 58%
- growth inhibition ([9]; at 50.0 µM): 35.6%
- growth inhibition ([9]; at 100.0 µM): 89% (active)
- growth inhibition ([10]; at 1.2 µM): -2%
- growth inhibition ([10]; at 3.7 µM): -5%
- growth inhibition ([10]; at 11.0 µM): -6%
- growth inhibition ([10]; at 33.0 µM): -13%
- growth inhibition ([10]; at 100.0 µM): 66%
- growth inhibition ([11]; at 1.2 µM): -2%
- growth inhibition ([11]; at 3.7 µM): -5%
- growth inhibition ([11]; at 11.0 µM): -2%
- growth inhibition ([11]; at 33.0 µM): -7%
- growth inhibition ([11]; at 100.0 µM): 69%
- growth inhibition ([12]; at 1.2 µM): -3%
- growth inhibition ([12]; at 3.7 µM): -2%
- growth inhibition ([12]; at 11.0 µM): -3%
- growth inhibition ([12]; at 33.0 µM): -3%
- growth inhibition ([12]; at 100.0 µM): 79% (active)
- growth inhibition [13, 15]: -4%
- growth inhibition [13, 16]: 23%
- growth inhibition ([13]; at 50.0 µM): -2.5%
- growth inhibition ([14]; at 1.2 µM): -3%
- growth inhibition ([14]; at 3.7 µM): -4%
- growth inhibition ([14]; at 11.0 µM): 1%
- growth inhibition ([14]; at 33.0 µM): 5%
- growth inhibition ([14]; at 100.0 µM): 85% (active)

Source: PubChem BioAssay (NCI)
